# From PubChem BioAssay
# BJeLR lethal – MLPCN primary cell-based screen for lethality selective to Ras in HRASV12 cells; AID 1554, 2009; BJeLR (HRASV12) viability, CellTiter-Glo ATP luminescence, 48 h; 300,000 tested, 0.17% active; inhibition, % (no concentration beside the values); in the data active means inhibition above about 50%
# RecA intein inh – Mtb RecA intein splicing inhibitors, primary screen, biochemical, fluorescence, HTS | Protein RecA (Mycobacterium tuberculosis (strain ATCC 25618 / H37Rv)), P9WHJ3 | cell-free RecA intein splicing | inhibition, % (no concentration beside the values) | 290,000 tested, 0.75% active | AID 2221, 2009; in the data active means inhibition above about 30%;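 further: 0% = vehicle wells and 100% = reference inhibitor control wells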
# Target sequence (P9WHJ3 whole entry, looked up): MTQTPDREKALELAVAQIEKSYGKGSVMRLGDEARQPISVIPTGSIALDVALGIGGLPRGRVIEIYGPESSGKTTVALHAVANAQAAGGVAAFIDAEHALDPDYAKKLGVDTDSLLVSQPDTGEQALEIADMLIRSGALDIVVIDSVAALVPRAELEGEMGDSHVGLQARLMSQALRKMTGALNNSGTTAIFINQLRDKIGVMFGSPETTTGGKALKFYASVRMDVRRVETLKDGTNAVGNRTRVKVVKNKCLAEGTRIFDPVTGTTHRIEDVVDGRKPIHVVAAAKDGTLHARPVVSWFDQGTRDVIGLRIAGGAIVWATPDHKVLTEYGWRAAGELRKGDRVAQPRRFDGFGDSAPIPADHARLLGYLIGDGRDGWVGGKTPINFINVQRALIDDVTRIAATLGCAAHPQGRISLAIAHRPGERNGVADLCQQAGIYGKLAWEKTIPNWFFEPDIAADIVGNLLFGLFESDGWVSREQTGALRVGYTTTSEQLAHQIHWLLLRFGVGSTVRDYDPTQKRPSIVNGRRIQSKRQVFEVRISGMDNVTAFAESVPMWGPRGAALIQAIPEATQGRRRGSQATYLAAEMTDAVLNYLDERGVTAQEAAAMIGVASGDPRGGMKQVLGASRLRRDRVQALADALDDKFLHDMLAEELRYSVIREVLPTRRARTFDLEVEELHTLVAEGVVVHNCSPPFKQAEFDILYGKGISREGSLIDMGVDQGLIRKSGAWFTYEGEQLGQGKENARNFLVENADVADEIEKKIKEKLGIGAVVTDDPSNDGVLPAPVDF
# FBA Mtb inh – Mtb FBA enzyme inhibitors, primary screen, biochemical, fluorescence, strain H37Rv; Fructose-bisphosphate aldolase (Mycobacterium tuberculosis (strain ATCC 25618 / H37Rv)), …; purified M. tuberculosis FBA, fluorescence read-out; inhibition, % at 1 µM; 360,000 tested, 2.3% active; AID 588726, 2011; in the data active means inhibition above about 27%;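 further: 0% = vehicle and 100% = reference inhibitor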
# PrPC surface inh – inhibitors of human cell surface prion protein PrPC, primary screen, cell-based, TR-FRET | Major prion protein (Homo sapiens), P04156 | TR-FRET read-out | inhibition, % at 13.8 µM | 370,000 tested, 0.43% active; in the data active means inhibition above about 24%; further: 0% = median of the test wells and 100% = reference compound wells
# GDH-TPI counter – GDH-TPI coupling enzyme inhibitors, primary screen, artefact control for M. tuberculosis FBA inhibitor project, biochemical, absorbance, full deck; inhibition, % at 4.8 µM; 360,000 tested, 1.2% active; AID 588335, 2011; GDH-TPI coupled enzyme counterscreen, NADH absorbance; in the data active means inhibition above about 30%;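 further: 0% = DMSO wells and 100% = wells lacking the enzyme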
# Active calls of the source: *; · = not tested or not shown; + = active, no number. A selection: hits, their analogues and other compounds. The true share with any hit is near 4.2%.
SMILES,BJeLR lethal,RecA intein inh,FBA Mtb inh,PrPC surface inh,GDH-TPI counter
Cc1c(OCC(=O)N2CCC(C(=O)NCCCC(=O)O)CC2)ccc2c1oc(=O)c1ccccc12,2.4,-2.0,132.8*,-4.4,5.2
Cc1cc(O)ccc1Nc1nc(-c2cccs2)cs1,-4.2,30.3*,3.4,-1.7,3.8
COc1ccc2c(c1)CO[C@H]([C@H](O)COC(C)=O)[C@H]2/C=C/c1ccccc1,·,·,·,-4.8,·
COC(=O)c1ccccc1-c1ccc(/C=N/NC(N)=O)o1,-8.3,-3.0,0.9,-5.2,31.7*
Cc1nc2cc(-c3ccccc3)nn2c(C)c1CCC(=O)NCc1ccco1,-2.9,-1.0,5.6,-1.6,7.5
N#C/C(=C/c1cn(-c2ccccc2)nc1-c1cccc(S(=O)(=O)N2CCCC2)c1)C(=O)NCc1ccco1,9.0,9.5,0.5,0.4,30.9*
CCOc1ccc(C(=O)NCCCN2CCOCC2)cc1OCC,-3.2,0.0,+,-6.9,2.2
Cc1cccc(-n2c(/C=C/c3ccc([N+](=O)[O-])o3)nc3ccccc3c2=O)c1,42.8,0.9,0.6,-5.6,1.2
Clc1ccccc1-c1ccc(/C=N/n2cnnc2)o1,1.8,2.9,1.4,-10.5,54.5*
COc1ccc(CNC(=O)OC2CC3CC2[C@H]2CCCCN2C3)cc1 (some centres undefined),·,·,·,5.8,·
Cc1ccc(-c2nc(NC(=O)CSc3nnc(C)s3)ns2)cc1,-2.7,-0.1,1.1,-0.2,6.9
Oc1ccc2ccccc2c1C=Nn1c(-c2n[nH]c3c2CCC3)n[nH]c1=S,·,·,·,-15.1,·
CC[n+]1ccc(/C=C2\Sc3ccccc3N2CCCS(=O)(=O)[O-])c2ccccc21,2.3,-1.6,-2.6,-15.1,-6.3
COc1ccc(/C=C/C(=O)C2(O)CCCCC2)cc1,5.2,1.3,-0.4,-7.2,38.8*
O=C(Nc1ncn[nH]1)c1c(Cl)ccc(Cl)c1Cl,-1.0,-2.3,0.7,-2.0,-4.3
Cc1ccc(NC(=O)NNC(=O)CCn2nc(C)c([N+](=O)[O-])c2C)cc1C,·,·,·,-3.7,·
CC(c1ccccc1)n1cc(C(=O)N2CCCN(Cc3ccccc3)CC2)nn1 (centres undefined),·,·,·,8.0,·
CCOc1cc(/C=N/NC(=O)c2cccnc2)ccc1O,-0.8,-0.7,-10.1,1.6,38.3*
COc1ccc([C@H]2OC(=O)C[C@H]2C(=O)N2CCN(C(=O)C3CCCO3)CC2)cc1OC (some centres undefined),·,·,·,-7.2,·
COc1cc2c(cc1OC)C(C)N(C(=O)c1cccs1)CC2 (centres undefined),-8.7,2.3,-1.1,-1.9,-5.9
CC(=O)Nc1ccc(NC(=O)CSc2nc3nc(-c4cccs4)cc(C(F)(F)F)c3c(=O)[nH]2)cc1,5.0,4.7,10.4,8.1,13.9
COc1cc2ccc(=O)oc2c(O[C@@H]2O[C@H](CO)[C@@H](O)[C@H](O)[C@H]2O)c1O,-10.2,-2.4,185.1*,-7.2,1.3
COc1ccc(OC)c(/C=N/NC(=O)Cn2ccnc2C)c1,5.6,-2.4,165.4*,1.8,14.2
CCCCCCCCCn1ccc(=N)cc1,46.1,0.0,0.4,24.6*,7.6
O=C1NC(=O)C(=Cc2ccco2)S1,·,·,0.6,-4.3,38.4*
SMILES,BJeLR lethal,RecA intein inh,FBA Mtb inh,PrPC surface inh,GDH-TPI counter
Nc1ccc(-c2nc3cc([N+](=O)[O-])ccc3o2)cc1,3.9,1.2,0.4,-9.9,41.6*
CN1CCN(CCCNC(=O)c2ccc3c(c2)N(Cc2ccccc2)CCS3)CC1,-6.1,-3.5,189.6*,4.7,8.9
COc1cc(/C=C/C(=O)OCC(=O)Nc2ccc([N+](=O)[O-])cc2)ccc1O,-0.6,4.3,-2.7,-9.1,68.3*
COc1ccccc1-c1cc(C(=O)N/N=C/c2ccc(C)s2)c2ccccc2n1,-13.1,2.3,-1.2,-10.4,36.8*
O=C(NCCCN1CCOCC1)c1ccc2c(c1)N(Cc1ccccc1)CCS2,-16.1,-0.3,119.4*,-9.1,0.5
COC(=O)C(C)SC1=N/C(=C/c2ccc(-n3cncn3)cc2)C(=O)N1 (centres undefined),2.7,0.6,-0.1,-11.2,43.0*
O=C(CN1C(=O)S/C(=C\c2ccc(C(=O)O)cc2)C1=O)Nc1ccccc1,-10.1,-0.1,-0.2,-10.2,35.0*
CCN(Cc1cccs1)c1ncnc2ccc(-c3ccc4c(c3)OCO4)cc12,·,·,·,-5.4,·
C=CCn1c2ccccc2c(=O)c2cc(C#CC[C@@H](C)O)ccc21,·,·,+,-6.4,12.8
COc1ccc(/C=N/Nc2cn[nH]c(=O)c2Cl)cc1,-3.4,-1.0,1.3,-12.1,35.8*
O=C(NCc1ccccc1Br)c1cccc2c1C(=O)c1ccc(-c3ccc(OC(F)(F)F)cc3)cc1S2(=O)=O,·,·,2.8,·,2.2
CCCCOc1ccc(Cl)cc1CSc1n[nH]c(C)n1,2.5,·,2.4,2.6,-8.9
COc1cc(OC)cc(-c2c(-c3cccs3)c3cc(-c4ccc(OC)c(F)c4)ccc3n2C)c1,·,·,2.9,-2.3,7.0
C[C@H]1NS(=O)(=O)c2cccc(Cl)c2O[C@@H]1c1ccccc1,·,·,·,-1.1,·
CCN1C(=O)C2(C(C#N)=C(N)Oc3c2c(C)nn3-c2ccccc2)c2ccccc21 (centres undefined),-13.4,21.3,0.7,·,6.5
COC(=O)[C@]12C[C@H](CC(=O)NCC3CCCCC3)C(=O)N(Cc3ccco3)C1=C[C@H](COCc1ccccc1)O[C@@H]2C,·,·,·,-4.8,·
C=CCN(C(=O)[C@@H](CCCC)[C@@H](O)c1ccc(C(C)=O)cc1)c1ccccc1,·,·,·,-1.6,·
CC(Nc1c[nH]c(=O)[nH]c1=O)c1ccccc1 (centres undefined),-6.3,61.2*,0.7,-3.8,1.5
N=C1c2c(cc(=O)n3c2[nH]c2ccccc23)CN1CCN1CCOCC1,1.5,-26.5,+,-3.2,12.2
C[C@@H](CCCCC1(C)OCCO1)CCC(=O)N(c1ccccc1)c1ccccc1,·,·,·,0.6,·
COc1cccc(-c2cc(N3CCN(C(=O)c4ccoc4)CC3)n3nc(-c4cccc(Cl)c4)cc3n2)c1,·,·,1.7,-0.8,9.3
Nc1[nH]c2cc(Cl)ccc2c1C(=O)N1CCOCC1,·,·,·,7.1,·
Cc1c(CC(=O)O)c(=O)oc2cc(OCc3ccc(F)cc3Cl)ccc12,-1.0,2.9,166.7*,2.0,12.1
O=C1OCCN1C(=O)[C@H]1[C@H](c2ccc(F)cc2)C(c2cccc(Cl)c2)=NN1c1ccccc1,·,·,26.4,2.4,4.5
Nc1nc(N)c2c(ccc3nccc32)[nH]1,66.0*,18.3,114.5*,5.0,21.0
CCCCN(C)C(=O)c1ccc2c(c1)NC(=O)C(C)(C)O2,·,·,·,-1.9,·
